Bioassay records (PubChem)
USP30 block: inhibitors of human USP30 deubiquitinase | inhibition, % at 25 µM | hit rate 5.3% among 47,000 | Ubiquitin carboxyl-terminal hydrolase 30 (Homo sapiens), Q70CQ3 | AID 1645860, 2021 | purified USP30, Ub-rhodamine cleavage fluorescence
Target sequence (Q70CQ3 whole entry, looked up): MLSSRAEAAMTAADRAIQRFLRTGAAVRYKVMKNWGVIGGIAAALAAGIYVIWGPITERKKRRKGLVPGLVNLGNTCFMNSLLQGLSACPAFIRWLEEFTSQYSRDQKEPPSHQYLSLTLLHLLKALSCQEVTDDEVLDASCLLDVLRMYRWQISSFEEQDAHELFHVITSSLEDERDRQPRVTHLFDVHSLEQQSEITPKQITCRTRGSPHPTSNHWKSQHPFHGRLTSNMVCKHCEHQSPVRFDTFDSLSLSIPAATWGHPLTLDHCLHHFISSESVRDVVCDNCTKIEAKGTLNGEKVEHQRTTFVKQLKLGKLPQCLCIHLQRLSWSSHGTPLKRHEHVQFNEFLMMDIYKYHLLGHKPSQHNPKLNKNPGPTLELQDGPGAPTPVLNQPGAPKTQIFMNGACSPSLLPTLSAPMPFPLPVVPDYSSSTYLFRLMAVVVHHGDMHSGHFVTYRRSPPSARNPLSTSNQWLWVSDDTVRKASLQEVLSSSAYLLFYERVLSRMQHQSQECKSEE
USP28 inh: inhibitors of human USP28 deubiquitinase; Ubiquitin carboxyl-terminal hydrolase 28 (Homo sapiens), Q96RU2; purified USP28, Ub-rhodamine cleavage fluorescence, 30 min; inhibition, % at 25 µM; hit rate 3% among 47,000; AID 1645857, 2021
OTUD3 block: inhibitors of human OTUD3 deubiquitinase; OTU domain-containing protein 3 (Homo sapiens), Q5T2D3; purified OTUD3, Ub-rhodamine fluorescence, 2 h; hit rate 0.7% among 47,000; inhibition, % at 25 µM
USP17 inh: inhibitors of human USP17 deubiquitinase | Ubiquitin carboxyl-terminal hydrolase 17-like protein 5 (Homo sapiens), A8MUK1 | AID 1645855, 2021 | purified USP17, Ub-rhodamine cleavage fluorescence, 3 h | hit rate 6.5% among 47,000 | inhibition, % at 50 µM
Numbers without * were called inactive; i = inactive; . = no result given. Shown are actives, neighbours in structure and some others; about 12% of the full set was active somewhere. No stated cut-off is given here; in the data, active means inhibition above about 30%; inactive means the rest.

SMILES	USP30 block	USP28 inh	OTUD3 block	USP17 inh
COc1cccc(OC)c1C(=O)OCC(=O)Nc1ccc(Oc2ccccc2)cc1	22.9	34.0*	11.6	13.8
COc1cccc2[nH]c(C(=O)NCC(=O)Nc3ccc4c(c3)OCO4)cc12	-4.2	3.9	-0.8	40.5*
COc1ccc(CNC(=O)Nc2cccc3ccccc23)cc1	37.7*	24.2	15.6	92.2*
CC(C)(C)c1cc(NC(=O)C2CCCO2)no1 (stereo not drawn)	-12.9	-9.1	-11.1	-3.2
O=C(c1cc(-c2ccc(Cl)cc2)n[nH]1)N1CCN(c2ccccn2)CC1	42.6*	12.9	2.2	45.0*
Cc1ccc(C(C(=O)NC2CCCCC2)N(C(=O)CCCC(=O)Nc2ccccn2)c2ccc3c(c2)OCCO3)cc1 (stereo not drawn)	37.9*	21.9	20.8	47.8*
C[C@]12C(=O)N(c3ccc(C(=O)NCc4ccc(F)cc4)cc3)C(=O)N1CCc1c2[nH]c2ccccc12	52.0*	15.4	15.9	34.6*
O=S(=O)(NC(c1ccccc1)c1ccccc1)c1ccc(-n2cnnn2)cc1	48.8*	17.6	10.9	44.2*
COc1ccccc1-c1nc(-c2nnn(-c3ccc(C)cc3)c2C)no1	-0.1	10.9	11.8	7.2
O=C(Cn1c(=O)n(CC(=O)NC2CCCC2)c(=O)c2ccccc21)Nc1ccc(F)cc1	70.5*	42.3*	41.3*	67.1*
O=C(CSc1nnc(-c2ccccn2)n1-c1ccccc1)Nc1cccc2ccccc12	15.1	1.0	10.8	11.0
Cc1noc(-c2ccc3nnc(CC(=O)Nc4ccc(F)c(C)c4)n3c2)n1	-35.6	-14.1	-5.1	-9.0
Oc1ccc2ccccc2c1CN1CCCC1	-1.7	5.3	-1.6	16.7
COc1cc(OC)cc(C(=O)Nc2cccc(CCc3nc4ccccc4[nH]3)c2)c1	12.6	8.2	0.8	9.3
Cc1ccccc1-c1noc(-c2cn(Cc3ccc(NC(=O)Cc4ccccc4)cc3)cn2)n1	68.8*	37.2*	6.2	60.2*
CN1CCN(c2ccc3nc(-c4ccccc4)c(-c4ccccc4)nc3c2)CC1	i	-241.0	-227.3	-169.8
O=C1c2c(O)cccc2C2(Oc3cccc4cccc(c34)O2)C2OC12 (stereo not drawn)	32.9*	59.9*	46.9*	98.2*
Cc1ccc(C)c(NC(=O)CSc2nnc(-c3ccccn3)n2Cc2ccco2)c1	61.6*	6.4	17.5	39.3*
Cc1ccc(COc2cc(C(=O)NC(C)C)c3ccccc3n2)cc1	34.8*	12.1	8.3	10.1
COc1ccc(S(=O)(=O)N2CCN(c3ccnc4cc(Cl)ccc34)CC2)cc1	32.9*	-0.2	0.0	0.6
Cc1nc(C2CCNC2)nc2c1CC(=O)N2Cc1ccccc1F (stereo not drawn)	-7.0	-2.2	-4.9	-6.3
COc1cc(C(=O)Oc2ccc3ccc(=O)oc3c2)cc(OC)c1OC	45.0*	18.2	11.5	20.9
CC(C)(C)OC(=O)N1Cc2ccccc2C[C@H]1C(=O)N1CCC(C(=O)N[C@H](CC(N)=O)C(=O)O)(c2ccccc2)CC1	0.1	6.2	6.4	22.2
COc1ccc(OCC(=O)NCc2ccc(-c3ncncc3-c3cc(C)no3)cc2)cc1	12.6	4.7	2.5	8.7
Cn1c(=O)c(C(=O)CN2CCN(c3ccc(O)cc3)CC2)c(N)n(Cc2ccccc2)c1=O	-1.2	26.4	0.9	59.0*
SMILES	USP30 block	USP28 inh	OTUD3 block	USP17 inh
Cc1cn2c(=O)cc(COc3cccc(C(F)(F)F)c3)nc2s1	0.0	0.0	-2.0	14.1
Cc1nnc(-c2ccc3ccn(CC(=O)N4CCN(c5ccccn5)CC4)c3c2)o1	-8.4	-0.3	0.0	3.1
CCCc1nc2sc3c(NCCCN4CCOCC4)ncnc3c2c2c1CCC2	-44.0	84.0*	-6.7	-11.8
COc1cc2c(=O)n(CC3CCCO3)c(=O)n(CC(=O)Nc3ccc4c(c3)OCCO4)c2cc1OC (stereo not drawn)	38.0*	13.7	15.1	49.1*
Cc1c(OCc2ccccc2)noc1C1CCN(C(=O)NC2CCOCC2)CC1	-18.0	35.5*	1.9	0.1
CSc1ncccc1C(=O)OCc1ccccc1	-3.3	49.3*	1.6	1.4
CCOc1ccc(Nc2cc(C(=O)NCCC3=CCCCC3)c3ccccc3n2)cc1	31.8*	15.4	15.9	44.4*
O=c1c2cc([N+](=O)[O-])ccc2nc(CN2CCN(c3ccccn3)CC2)n1-c1ccccc1F	60.9*	24.7	30.3*	22.2
Oc1ccc2ccccc2c1CN1CCN(c2ncccn2)CC1	.	.	5.7	36.1*
CC(C)c1cc(Nc2ccc(O)cc2)n2nc(-c3cccnc3)nc2n1	17.7	4.1	15.3	19.3
COc1cc(OC)cc(C(=O)Nc2cccc(N3CCCC3=O)c2)c1	-0.6	28.7	-0.8	4.5
CC(OC(=O)c1ccc2c(c1)OCO2)C(=O)Nc1ccccc1-c1ccccc1 (stereo not drawn)	-1.2	6.5	13.2	4.1
CN1C(=O)Cc2cc(S(=O)(=O)CCC(=O)N3CCc4ccccc43)ccc21	22.5	7.1	2.0	23.9
O=C1OC(C(=O)N2CCN(c3ccc(C(F)(F)F)cn3)CC2)Cc2ccccc21 (stereo not drawn)	13.9	0.0	1.2	42.5*
CC(=O)c1cccc(NC(=O)CSc2nnc(-c3ccncc3)n2Cc2ccccc2)c1	-10.2	0.0	-2.2	-0.3
COc1ccc(CNC(=O)C2CCN(CC3CC=CCC3)CC2)cc1 (stereo not drawn)	.	.	0.5	0.0
COc1cccc2cc(C(=O)N3CCc4nc(NC(=O)C5CCCO5)sc4C3)oc12 (stereo not drawn)	-7.8	13.6	-0.9	34.2*
COC(=O)c1ccc(COC(=O)c2cc(C)nc3ccccc23)cc1	-9.6	-5.0	-2.6	-2.0
Cc1ccc(-c2cc3c(=O)n(Cc4noc(CN5CCCCC5)n4)ccn3n2)cc1	-0.2	-2.4	-12.0	3.8
CCC1OC(O)(C(C)C(O)C(C)C2OC(=O)/C(C)=C/C(C)=CC(C)C(O)C(C)C/C(C)=C/C=C/C2OC)CC(OC(=O)/C=C/C(=O)NC2=C(O)CCC2=O)C1C (stereo not drawn)	12.1	33.8*	32.0*	74.2*
Cc1ccc(CNC(=O)Cn2cnc3c(cnn3-c3cccc(Cl)c3)c2=O)cc1	8.7	61.2*	6.4	1.5
NC1=NC2(CCC(c3ccccc3)CC2)n2c(nc3ccccc32)N1 (stereo not drawn)	-2.8	-0.8	-9.5	4.1
Cc1ccccc1C(=O)NCCn1cc(SCC(=O)Nc2ccc3c(c2)OCCO3)c2ccccc21	88.9*	56.5*	44.4*	22.1
COc1ccc(OC)c(NC(=O)COC(=O)Cn2cnc3ccccc32)c1	22.8	8.5	9.0	15.9
Cc1noc(-c2ccnc(-n3ncc(C(=O)NC4CCCCCC4)c3C)c2)n1	-1.1	-9.7	-0.9	-5.2
COc1ccc(C(=O)Nc2ccc(C)c(S(=O)(=O)N3CCCCCC3)c2)cc1	-8.7	1.1	-2.0	-5.6
CC(=O)c1ccc(NC(=O)C[n+]2cc(-c3ccc(Cl)cc3)n3c2CCC3)cc1	19.0	22.5	20.8	66.5*
O=c1[nH]cc(-c2cccs2)c(=O)[nH]1	-8.5	-9.6	-7.9	-1.6
CN1CCN(C(=O)c2ccc(-c3ccc(NCc4ccccc4)nn3)cc2)CC1	1.1	0.1	-6.2	6.7
O=S(=O)(NC1CCCc2ccccc21)c1ccc(F)cc1 (stereo not drawn)	33.8*	18.8	13.1	13.1
